{
  "source": "ChEMBL document CHEMBL4513141",
  "about": "“CO-ADD screening of NIH (USA) - Clinical Collection” (2021)",
  "note": "Potency and affinity values are given separately.",
  "data": [
    {"system": "Staphylococcus aureus", "details": "Concentration 20 uM; ASSAY_TEST Inhibition of Bacterial Growth; detection method Absorption (OD600); MEDIA CAMHB; plate type 384well; NBS; CORNING #3640; time 18 hr", "units": {"Inhibition": "%"}, "values": [
      {"smiles": "CC(N)(Cc1ccc(O)c(O)c1)C(=O)O", "note": "(stereo not drawn) [METHYLDOPA (RACEMIC)]", "Inhibition": -29.5},
      {"smiles": "CC(=O)O.NCc1ccc(S(N)(=O)=O)cc1", "note": "[MAFENIDE ACETATE]", "Inhibition": 12.98},
      {"smiles": "O=C1N=C([O-])NC1(c1ccccc1)c1ccccc1.[Na+]", "note": "[PHENYTOIN SODIUM]", "Inhibition": 10.31},
      {"smiles": "NC(N)=Nc1nc(CSCC/C(N)=N/S(N)(=O)=O)cs1", "note": "[FAMOTIDINE]", "Inhibition": 6.96},
      {"smiles": "O=C1CCc2ccc(OCCCCN3CCN(c4cccc(Cl)c4Cl)CC3)cc2N1", "note": "[ARIPIPRAZOLE]", "Inhibition": -0.8}
    ]},
    {"system": "Escherichia coli", "details": "Concentration 20 uM; ASSAY_TEST Inhibition of Bacterial Growth; detection method Absorption (OD600); MEDIA CAMHB; plate type 384well; NBS; CORNING #3640; time 18 hr", "units": {"Inhibition": "%"}, "values": [
      {"smiles": "Nc1ccc(S(=O)(=O)c2ccc(N)cc2)cc1", "note": "[DAPSONE]", "Inhibition": 0.96},
      {"smiles": "Nc1ccc(O)c(C(=O)O)c1", "note": "[MESALAMINE]", "Inhibition": 3.21},
      {"smiles": "C#C[C@]1(O)CC[C@H]2[C@@H]3CCc4cc(O)ccc4[C@H]3CC[C@@]21C", "note": "[ETHINYL ESTRADIOL]", "Inhibition": 3.7},
      {"smiles": "CCOC(=O)[C@H](CCc1ccccc1)N[C@@H](C)C(=O)N1[C@H](C(=O)O)C[C@@H]2CCC[C@@H]21", "Inhibition": 1.83},
      {"smiles": "CS(=O)(=O)OCCCCOS(C)(=O)=O", "note": "[BUSULFAN]", "Inhibition": 10.16},
      {"smiles": "CC1CCN(CCCC(=O)c2ccc(F)cc2)CC1.Cl", "Inhibition": 6.76},
      {"smiles": "CC(=O)NS(=O)(=O)c1ccc(N)cc1", "note": "[SULFACETAMIDE]", "Inhibition": 1.92},
      {"smiles": "CNCC[C@@H](Oc1ccccc1C)c1ccccc1.Cl", "note": "[ATOMOXETINE HYDROCHLORIDE]", "Inhibition": 5.13},
      {"smiles": "Cl.O=C1[C@H]2CCCC[C@H]2C(=O)N1CCCCN1CCN(c2nsc3ccccc23)CC1", "Inhibition": 0.37},
      {"smiles": "COc1ccnc(C[S+]([O-])c2nc3cc(OC(F)F)ccc3[n-]2)c1OC.O.[Na+]", "note": "(stereo not drawn) [PANTOPRAZOLE SODIUM]", "Inhibition": 1.53},
      {"smiles": "Nc1ccn([C@@H]2CS[C@H](CO)O2)c(=O)n1", "note": "[LAMIVUDINE]", "Inhibition": 8.04},
      {"smiles": "Cc1c(C(=O)NN2CCCCC2)nn(-c2ccc(Cl)cc2Cl)c1-c1ccc(I)cc1", "Inhibition": 1.46},
      {"smiles": "CC(COc1ccccc1)NC(C)C(O)c1ccc(O)cc1.Cl", "note": "(stereo not drawn) [ISOXSUPRINE HYDROCHLORIDE]", "Inhibition": -2.1},
      {"smiles": "Cc1[nH]c(=O)c(C#N)cc1-c1ccncc1", "note": "[MILRINONE]", "Inhibition": -0.64},
      {"smiles": "CCCc1nc2c(C)cc(-c3nc4ccccc4n3C)cc2n1Cc1ccc(-c2ccccc2C(=O)O)cc1", "Inhibition": 4.91},
      {"smiles": "CC(=O)O[C@]1(C(C)=O)CC[C@H]2[C@@H]3C[C@H](C)C4=CC(=O)CC[C@]4(C)[C@H]3CC[C@@]21C", "note": "[MEDROXYPROGESTERONE ACETATE]", "Inhibition": 2},
      {"smiles": "Cl.O=C(c1ccc(OCCN2CCCCC2)cc1)c1c(-c2ccc(O)cc2)sc2cc(O)ccc12", "note": "[RALOXIFENE HYDROCHLORIDE]", "Inhibition": -1.03},
      {"smiles": "CCN(Cc1ccncc1)C(=O)C(CO)c1ccccc1", "note": "(stereo not drawn) [TROPICAMIDE]", "Inhibition": 5.49},
      {"smiles": "COC(=O)C1=C(C)NC(C)=C(C(=O)OCC(C)C)C1c1ccccc1[N+](=O)[O-]", "note": "(stereo not drawn) [NISOLDIPINE]", "Inhibition": 14.24},
      {"smiles": "CC(=O)O[C@@]12CO[C@@H]1C[C@H](O)[C@@]1(C)C(=O)[C@H](O)C3=C(C)[C@@H](OC(=O)[C@H](O)[C@@H](NC(=O)OC(C)(C)C)c4ccccc4)C[C@](O)([C@@H](OC(=O)c4ccccc4)[C@H]21)C3(C)C", "Inhibition": 3.46},
      {"smiles": "CCCC1O[C@@H]2C[C@H]3[C@@H]4CCC5=CC(=O)C=C[C@]5(C)[C@H]4[C@@H](O)C[C@]3(C)[C@]2(C(=O)CO)O1", "note": "(stereo partly drawn) [BUDESONIDE]", "Inhibition": -1.42},
      {"smiles": "Cc1cccc(CCN2CCC(C(=O)c3ccc(NS(C)(=O)=O)cc3)CC2)n1.Cl.Cl", "Inhibition": -5.54},
      {"smiles": "CC(=O)OCC(=O)C12OC3(CCCC3)OC1CC1C3CCC4=CC(=O)C=CC4(C)C3(F)C(O)CC12C", "note": "(stereo not drawn)", "Inhibition": 7.38},
      {"smiles": "CCN(CC)C(=O)[C@]1(c2ccccc2)C[C@@H]1CN.Cl", "note": "[1R,2S-MILNACIPRAN HYDROCHLORIDE]", "Inhibition": 4.64},
      {"smiles": "COc1ccccc1N1CCN(CC(O)COc2cccc3ccccc23)CC1", "note": "(stereo not drawn) [NAFTOPIDIL]", "Inhibition": 7.29},
      {"smiles": "CCC(CO)NCCNC(CC)CO", "note": "(stereo not drawn)", "Inhibition": 2.87},
      {"smiles": "Nc1ccn([C@H]2CC[C@@H](CO)O2)c(=O)n1", "note": "[ZALCITABINE]", "Inhibition": -9.44},
      {"smiles": "OCc1cc(C(O)CNCCCCCCOCCCCc2ccccc2)ccc1O", "note": "(stereo not drawn) [SALMETEROL]", "Inhibition": 8.33},
      {"smiles": "NS(=O)(=O)c1cc2c(cc1Cl)NCNS2(=O)=O", "note": "[HYDROCHLOROTHIAZIDE]", "Inhibition": -0.12},
      {"smiles": "CC(=O)CCCCn1cnc2c1c(=O)n(C)c(=O)n2C", "note": "[LOMIFYLLINE]", "Inhibition": 5.02},
      {"smiles": "CN(C)CCOC(C)(c1ccccc1)c1ccccn1.O=C(O)CCC(=O)O", "note": "(stereo not drawn) [DOXYLAMINE SUCCINATE]", "Inhibition": 3.89},
      {"smiles": "CC(C)(C)NCC(O)COc1cccc2c1CC(O)C(O)C2", "note": "(stereo not drawn) [NADOLOL]", "Inhibition": 3.67},
      {"smiles": "CN1CCN(CCCN2c3ccccc3Sc3ccc(C(F)(F)F)cc32)CC1.Cl.Cl", "note": "[TRIFLUOPERAZINE HYDROCHLORIDE]", "Inhibition": 0.85},
      {"smiles": "CC(N)(Cc1ccc(O)c(O)c1)C(=O)O", "note": "(stereo not drawn) [METHYLDOPA (RACEMIC)]", "Inhibition": 7.2},
      {"smiles": "CC(=O)O.NCc1ccc(S(N)(=O)=O)cc1", "note": "[MAFENIDE ACETATE]", "Inhibition": 1.36},
      {"smiles": "O=C1N=C([O-])NC1(c1ccccc1)c1ccccc1.[Na+]", "note": "[PHENYTOIN SODIUM]", "Inhibition": 2.45},
      {"smiles": "NC(N)=Nc1nc(CSCC/C(N)=N/S(N)(=O)=O)cs1", "note": "[FAMOTIDINE]", "Inhibition": 3.55},
      {"smiles": "O=C1CCc2ccc(OCCCCN3CCN(c4cccc(Cl)c4Cl)CC3)cc2N1", "note": "[ARIPIPRAZOLE]", "Inhibition": 1.89}
    ]}
  ]
}
